The record followed here is PubChem BioAssay (Tox21).

Inconclusive results are not listed. A call without a number means that no potency is given here. Calls of active or inactive are those of the source. Calls come from the whole dose curve; as a rule, active = well fitted activation curve with a large enough effect in the repeat runs; inconclusive = weak or mixed curves; inactive = no such curve, though single readings can be large or run the other way.
Potency is the fitted concentration of half-maximal effect.

Sequence of Aryl hydrocarbon receptor (Homo sapiens) (P35869 whole entry, looked up): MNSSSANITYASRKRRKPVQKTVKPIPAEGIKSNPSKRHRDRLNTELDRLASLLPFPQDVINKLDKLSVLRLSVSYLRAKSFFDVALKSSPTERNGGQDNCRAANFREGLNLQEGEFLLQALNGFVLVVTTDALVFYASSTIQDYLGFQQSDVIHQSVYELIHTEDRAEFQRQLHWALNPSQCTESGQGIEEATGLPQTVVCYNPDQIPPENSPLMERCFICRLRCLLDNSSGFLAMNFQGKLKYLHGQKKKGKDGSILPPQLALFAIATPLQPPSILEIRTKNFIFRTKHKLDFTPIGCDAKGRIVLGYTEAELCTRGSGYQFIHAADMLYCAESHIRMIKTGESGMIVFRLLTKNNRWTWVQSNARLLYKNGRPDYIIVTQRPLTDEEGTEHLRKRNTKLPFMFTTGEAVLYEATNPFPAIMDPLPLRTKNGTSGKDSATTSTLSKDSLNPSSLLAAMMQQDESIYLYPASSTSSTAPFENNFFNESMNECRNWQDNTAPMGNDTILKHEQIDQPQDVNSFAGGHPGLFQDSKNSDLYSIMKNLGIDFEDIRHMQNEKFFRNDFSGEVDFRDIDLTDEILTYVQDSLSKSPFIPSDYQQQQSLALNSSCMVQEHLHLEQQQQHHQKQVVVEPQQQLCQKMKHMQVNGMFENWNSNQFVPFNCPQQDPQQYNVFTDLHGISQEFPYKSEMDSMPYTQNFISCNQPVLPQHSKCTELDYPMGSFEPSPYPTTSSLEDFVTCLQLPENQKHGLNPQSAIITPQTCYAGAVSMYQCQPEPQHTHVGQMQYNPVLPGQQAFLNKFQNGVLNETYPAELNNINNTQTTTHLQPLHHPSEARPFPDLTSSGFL

This test deals with Aryl hydrocarbon receptor (Homo sapiens) (UniProt P35869). Nature of the test: qHTS assay to identify small molecule that activate the aryl hydrocarbon receptor (AhR) signaling pathway (AID 743085).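 For activation: HG2L7.5c1 human HepG2 liver cells with stably integrated DRE-driven firefly reporter.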 Note: nearly all actives have a fitted effect of over 15% in size. The note with it: HepG2 AhR-luc (HG2L7.5c1), luciferase, 24 h; series mostly up to 70.3 µM. The text has this:
U.S. Tox21 Program National Center for Advancing Translational Sciences [NCATS] NIH Chemical Genomics Center [NCGC] U.S. Environmental Protection Agency [EPA] National Institutes of Environmental Health Sciences [NIEHS] National Toxicology Program [NTP] U.S. Food and Drug Administration [FDA] Tox21 Assay overview: The Aryl hydrocarbon Receptor (AhR), a member of the family of basic helix-loop-helix transcription factors, is crucial to adaptive responses to environmental changes. AhR mediates cellular responses to environmental pollutants such as aromatic hydrocarbons through induction of phase I and II enzymes but also interacts with other nuclear receptor signaling pathways. A cell based HepG2-AhR-luc assay (HG2L7.5c1 cell line, developed by Dr. Michael S. Denison, University of California at Davis, was used to assess the activation of AhR. HepG2 (human hepatocellular carcinoma) cells were stably transfected with an Ah receptor-responsive firefly luciferase reporter gene plasmid containing 20 dioxin responsive elements and luciferase reporter gene. Increased luciferase activity can be used to identify the compounds that induce AhR activation.
Tox21 Assay Protocol Summary: 4000 cells in 5 uL/well were dispensed into white wall/solid bottom 1536-well plates using a Multidrop Combi (Thermo Fisher Scientific Inc., Waltham, MA) dispenser. After the assay plates were incubated at 37C for 5 h, 23 nL of compound or DMSO vehicle was transferred to the assay plates by a pintool station (Kalypsys, San Diego, CA). The plates were incubated at 37C for 24 hr. After 1 ul/well of CellTiter-Fluor reagent (Promega, Madison, WI) was added into the assay plates using a Flying Reagent Dispenser (FRD) (Aurora Discovery, CA), the assay plates were incubated at 37C for 30 min. The fluorescence intensity in the plates was measured using a ViewLux plate reader (PerkinElmer, Shelton, CT), followed by the addition of 4 uL of ONE-Glo Luciferase Assay reagent (Promega) using an FRD (Aurora Discovery). After the assay plates were incubated at room temperature for 30 min, luminescence intensity was measured using a ViewLux plate reader (Perkin Elmer).
With `COC(C)(C)CCC[C@H](C)C/C=C/C(C)=C/C(=O)OC(C)C`, the Potency entry is “inactive”.

In the case of `O=C(O)CC(Cl)C(=O)O` (stereo not given), the Potency result is “inactive”.

Consider `Clc1cccc(SC2CCNCC2)n1`, for which the Potency result was “inactive”.

Take `CC(c1ccc(O)cc1)(c1ccc(O)cc1)c1ccc(O)cc1`: the Potency entry is “inactive”.

For the compound `CO/C=C(/C(=O)OC)c1ccccc1COc1cccc(C(F)(F)F)n1`, the Potency entry was “inactive”.

Regarding `CC(C)N(CCC(C(N)=O)(c1ccccc1)c1ccccn1)C(C)C` (stereo not given), the Potency entry is “inactive”.

In the case of `O=[Se]=O`, the Potency result is “inactive”.

As for `ClCC(Br)CBr` (stereo not given), the Potency entry was “inactive”.

Consider `CCCN(CC1CC1)c1c([N+](=O)[O-])cc(C(F)(F)F)cc1[N+](=O)[O-]`, for which the Potency entry is “inactive”.

As for `c1ccc(CN2CCNCC2)cc1`, the Potency result is “inactive”.

In the case of `CC(C)(C)c1cc([N+](=O)[O-])cc([N+](=O)[O-])c1O`, the Potency result was “inactive”.

As to `S=C=NCc1ccccc1`, the Potency result was “inactive”.

For the compound `CCC(C)(NC(=O)c1cc(Cl)c(C)c(Cl)c1)C(=O)CCl` (stereo not given), the Potency result was “inactive”.

Regarding `Cn1sc(Cl)cc1=O`, the Potency result was “inactive”.

Regarding `Clc1cc(C(Cl)(Cl)Cl)cnc1Cl`, the Potency entry is “inactive”.

On to `Cl/C=C\Cl`, for which the Potency result was “inactive”.

On to `CCC(Br)(CC)C(=O)NC(N)=O`, for which the Potency result is “inactive”.

On to `BrCCCCBr`, for which the Potency result is “inactive”.

For the compound `O=C(N[C@H](c1ccccc1)[C@@H]1CN2CCC1CC2)c1c(Cl)ccc(C(F)(F)F)c1Cl`, the Potency result was “inactive”.

For `CCCCN(N=O)C(=N)N[N+](=O)[O-]`, the Potency result is “inactive”.

For `CCOP(=S)(OCC)Oc1cc(Cl)c(Br)cc1Cl`, the Potency was 9.69 µM (active).

For `Cn1cc[n+](C)c1` (tested in a mixture with another compound), the Potency entry is “inactive”.

Turning to `CCOC(=O)COc1cc(-c2nn(C)c(OC(F)F)c2Cl)c(F)cc1Cl`, the Potency is 19.3 µM (active).

For the compound `CCOP(=O)(OCC)Oc1ccc([N+](=O)[O-])cc1`, the Potency result was “inactive”.

Consider `CC(O)(CS(=O)(=O)c1ccc(F)cc1)C(=O)Nc1ccc(C#N)c(C(F)(F)F)c1` (stereo not given), for which the Potency entry is “inactive”.

As for `CCOP(=O)(OCC)SCCSCC`, the Potency entry was “inactive”.

With `COC(=O)c1cncn1C(C)c1ccccc1` (stereo not given), the Potency result was “inactive”.

Consider `CCCCOC(=O)c1ccccc1C(=O)OCc1ccccc1`, for which the Potency result was “inactive”.

Consider `O=Cc1ccc2c(c1)OCO2`, for which the Potency entry is “inactive”.

With `COP(=S)(OC)Oc1cc(Cl)c(I)cc1Cl`, the Potency is 24.3 µM (active).

Take `N#Cc1cc(I)c(O)c(I)c1`: the Potency result is “inactive”.

Turning to `C=CCOC(C)=O`, the Potency result was “inactive”.

For the compound `BrCC(Br)C1CCC(Br)C(Br)C1` (stereo not given), the Potency entry is “inactive”.

Regarding `CC(Cl)C(C)Cl` (stereo not given), the Potency entry was “inactive”.

Consider `COC(N)=O`, for which the Potency result is “inactive”.

For the compound `O=C(NC(=O)c1c(F)cccc1F)Nc1ccc(OC(F)(F)C(F)OC(F)(F)F)c(Cl)c1` (stereo not given), the Potency result is “inactive”.

As for `CC(C)(OO)c1ccccc1`, the Potency result is “inactive”.

For `NC(=O)CI`, the Potency result was “inactive”.

In the case of `C=CCN1CC[C@]23c4c5ccc(O)c4O[C@H]2C(=O)CC[C@@]3(O)[C@H]1C5`, the Potency entry was “inactive”.

As for `CN1C(=O)C(O)N=C(c2ccccc2)c2cc(Cl)ccc21` (stereo not given), the Potency result was “inactive”.
